The record followed here is PubChem BioAssay (NCI).

Compounds without any hit were thinned out: in the full panel of roughly 83,000, 20% have a hit.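 Single-dose data. Exposure time 48 hours. Values below 10 considered active.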 Unmarked numbers belong to inactive results. Activity calls are given as the source filed them.

The assay deals with UO-31 renal. The assay can be described thus: NCI-60 one-dose screen, 48 h (100 = growth as untreated, 0 = no growth, -100 = all killed). The note with it: 10 µM unless noted.
With `O=C(Nc1nc2ccccc2s1)Nc1ccccc1Cl`, the growth was 66.8%.

In the case of `Cc1ccc(C(=O)Nc2cc(-n3ccnc3C)cc(C(F)(F)F)c2)cc1C#Cc1cnc2cccnn12`, the growth is 0.162% (active).

`O=C(c1ccc(O)cc1)C1[C@H](c2ccc(Cl)cc2)[C@@H](c2ccccc2)NC12C(=O)Nc1ccccc12` (stereo partly specified): the growth is 3.54% (active).

Turning to `COc1ccc(-c2nc3ccc(-c4nnc(SCC(=O)Nc5ccc(/C(C)=N\O)cc5)o4)cc3[nH]2)cc1`, the growth was 87.5%.

On to `C[C@H]1[C@@H](CC(=O)N[C@@H](Cc2coc3ccccc23)B(O)O)O[C@@H]2OC3(C)CC[C@H]4[C@H](C)CC[C@@H]1[C@@]24O3`, for which the growth is 12.4%.

Turning to `Cc1cc(C(NC(=O)C2CC3(CC(Nc4cccc5c4C(=O)N(C4CCC(=O)NC4=O)C5=O)C3)C2)c2ccc3c(c2)OC(F)(F)O3)c(O)c2ncccc12` (stereo unspecified), the growth is -5.11% (active).

As to `NC(=O)c1ccc(-c2ccc3ncnc(N4CCc5cc(F)c(Cl)cc54)c3c2)cn1`, the growth was 33.1%.

Turning to `CCN1C(=O)N(CC)C2NNC(Sc3c(C(=O)O)c4ccccc4n(CCC(C)C)c3=O)=NC21` (stereo unspecified), the growth was 28.1%.

Take `COc1ccc2[nH]c(O)c(N=Nc3nc(-c4ccc(Cl)cc4)cs3)c2c1`: the growth was -61.4% (active).

As for `CC[C@]12C=CCN3CC[C@@]4(c5ccc(OC)cc5N(C)[C@H]4[C@@](O)(C(=O)OC)[C@@H]1OC(=O)CCCC[P+](c1ccc(F)cc1)(c1ccc(F)cc1)c1ccc(F)cc1)[C@@H]32`, the growth is 85.9%.

`COc1cccc(/C=C/c2nc3ccccc3c(=O)n2CC(=O)Nc2ccccc2)c1`: the growth was -24.8% (active).
